AmpC no deterg: blocks E. coli AmpC beta-lactamase in detergent-free assay | P00811 | AmpC nitrocefin hydrolysis, absorbance 480 nm, 0.0001% Triton | Potency, µM (doses to about 57.1 µM), most hits filed as inhibitors | 0.52% of 330,000 active | AID 485341; note: nearly all actives have a fitted effect of over 20% in size
Target sequence (P00811 whole entry, looked up): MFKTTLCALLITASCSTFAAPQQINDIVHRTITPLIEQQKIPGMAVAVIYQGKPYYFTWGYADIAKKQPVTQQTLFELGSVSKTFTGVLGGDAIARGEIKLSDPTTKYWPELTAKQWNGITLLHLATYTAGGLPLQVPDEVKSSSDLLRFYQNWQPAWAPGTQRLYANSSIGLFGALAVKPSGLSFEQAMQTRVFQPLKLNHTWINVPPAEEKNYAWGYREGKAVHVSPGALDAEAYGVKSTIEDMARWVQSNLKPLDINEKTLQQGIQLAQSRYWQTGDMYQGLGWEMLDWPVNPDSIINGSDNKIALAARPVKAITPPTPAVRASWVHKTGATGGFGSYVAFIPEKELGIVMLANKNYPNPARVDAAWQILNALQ
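20 mM phosphate pH 7.0 + 0.01% (detergent screen) or 0.0001% Triton X-100; 5.3 nM AmpC reagent; cpd preinc 15 min RT; nitrocefin (800 uM stock) to start; A480 q20 s × 4 min; Activity was normalised to no-enzyme and no-compound control wells.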
SARS PLP yeast: inhibitors of SARS-CoV papain-like protease in yeast; 0.19% of 330,000 active; S. cerevisiae expressing SARS-CoV PLpro, growth rescue; Potency, µM (doses to about 32.9 µM), hits mostly activators; calls by dose curve; note: nearly all actives have a fitted effect of over 55% in size
Giardia FBPA inh-1: Giardia lamblia aldolase inhibition | A8B2U2 | purified Giardia FBPA | Potency, µM (titrated, usually from 59.6 µM), usual class: inhibitors | 0.71% of 290,000 active | AID 2451; note: nearly all actives have a fitted effect of over 55% in size
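Giardia FBPA (40 nM reagent) was preincubated 10 min at RT with compound (up to 57.5 uM final), then substrate plus GAPDH/TPI/NAD/arsenate coupling system with diaphorase/resazurin was added; resorufin fluorescence (525/598 nm) was read after 20 min.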
AmpC detergent: AmpC beta-lactamase inhibition with detergent present; P00811; AmpC hydrolysis of nitrocefin, absorbance 480 nm, 0.01% Triton; Potency, µM (top dose mostly 114 µM), most hits filed as inhibitors; 0.041% of 370,000 active; AID 485294; note: nearly all actives have a fitted effect of over 25% in size
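20 mM phosphate pH 7.0 + 0.01% (detergent screen) or 0.0001% Triton X-100; 5.3 nM AmpC reagent; cpd preinc 15 min RT; nitrocefin (800 uM stock) to start; A480 q20 s × 4 min; Activity was normalised to no-enzyme and no-compound control wells.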
Giardia growth: Giardia lamblia growth inhibition. shares compounds with Giardia FBPA inh-1. Giardia lamblia trophozoite growth inhibition. Potency, µM (titrated, usually from 57.5 µM), hits mostly inhibitors. 5% of 1,500 active. AID 2785;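 note: trophozoites exposed to compound for 48 h at 37 °C; nearly all actives have a fitted effect of over 70% in size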
Mammal cell tox: mammalian cytotoxicity of Giardia aldolase inhibitor hits; shares compounds with Giardia FBPA inh-1; mammalian cell viability counter-screen, qHTS; Potency, µM (titrated, usually from 57.5 µM), most hits filed as inhibitors; 4% of 1,500 active; AID 2786;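 note: Chinese hamster ovary cells used as mammalian cytotoxicity surrogate; viability measured as cellular ATP by luminescence; compound exposure lasted 48 h before reading; nearly all actives have a fitted effect of over 60% in size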
Giardia FBPA inh-2: confirmation of Giardia fructose-bisphosphate aldolase inhibitors; shares compounds with Giardia FBPA inh-1; purified Giardia aldolase enzyme activity, qHTS; Potency, µM (titrated, usually from 57.5 µM), actives largely listed as inhibitors; 5% of 1,500 active; AID 2787; note: nearly all actives have a fitted effect of over 45% in size
Rabbit aldolase: blocks rabbit muscle aldolase in Giardia aldolase selectivity test; 4% of 1,500 active; shares compounds with Giardia FBPA inh-1; AID 2794; Rabbit muscle FBPA enzyme inhibition, selectivity counter-screen; Potency, µM (titrated, usually from 57.5 µM), most hits filed as inhibitors; note: nearly all actives have a fitted effect of over 60% in size
Target sequence (P00883 whole entry, looked up): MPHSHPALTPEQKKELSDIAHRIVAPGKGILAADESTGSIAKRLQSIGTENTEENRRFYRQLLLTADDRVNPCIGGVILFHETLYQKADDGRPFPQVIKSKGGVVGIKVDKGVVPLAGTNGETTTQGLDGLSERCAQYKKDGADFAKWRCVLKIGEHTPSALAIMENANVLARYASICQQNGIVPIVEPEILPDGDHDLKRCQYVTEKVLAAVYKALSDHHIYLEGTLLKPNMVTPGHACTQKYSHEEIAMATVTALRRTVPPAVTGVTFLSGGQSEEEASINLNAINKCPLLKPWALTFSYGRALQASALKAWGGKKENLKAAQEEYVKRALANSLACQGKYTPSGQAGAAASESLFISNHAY
GAPDH counter: GAPDH inhibition flagged for Giardia aldolase hits; 6% of 1,500 active; Potency, µM (top dose mostly 57.5 µM), hits mostly inhibitors; shares compounds with Giardia FBPA inh-1; GAPDH coupling enzyme counterscreen, biochemical, qHTS; AID 2795; note: nearly all actives have a fitted effect of over 55% in size
Each line names hits and unclear results; the compound was inactive in the other large screens (follow-up assays come after a bar, where shown); [ ] = remark or other dose. The list is not random: actives were taken first. Their share in the collection is about 1.1%. Unless noted, calls come from the whole dose curve; as a rule, active = well fitted curve in the direction sought with a large enough effect; inconclusive = small, poorly fitted or top-dose-only effect, or another doubt; inactive = no such curve, though single readings can be large; an effect the other way counts as inactive or inconclusive.

COc1ccc(CNC(=S)Nc2ccc(Br)cc2)cc1	none
O=C(O)c1ccc2cccnc2c1O	Giardia FBPA inh-1 19.9µM | Giardia growth inactive | Mammal cell tox inactive | Giardia FBPA inh-2 inconclusive | Rabbit aldolase inactive | GAPDH counter inactive
CC1(OC(=O)C2CCCC2)C(=O)C=C2C=C(c3ccsc3)N(c3ccc(CO)cc3)C=C2C1=O (configuration not stated)	none (no result: AmpC no deterg, SARS PLP yeast, AmpC detergent)
FC(F)(F)c1cccc(NC(=S)NC2CCCC2)c1	none
Cc1ccccc1C(=O)Nc1nnc(-c2cccnc2)o1	Giardia FBPA inh-1 15.8µM | Giardia growth inconclusive | Mammal cell tox inactive | Giardia FBPA inh-2 inactive | Rabbit aldolase inactive | GAPDH counter inactive
CN1CCN(C(=S)c2ccc(Br)cc2)CC1	Giardia FBPA inh-1 15.8µM | Giardia growth inactive[10.4 µM] | Mammal cell tox inactive | Giardia FBPA inh-2 inactive | Rabbit aldolase inconclusive | GAPDH counter inconclusive
CCOc1ccc(OCCOCCN2CCCC2)cc1	Giardia FBPA inh-1 28.2µM | Giardia growth inconclusive | Mammal cell tox inactive | Giardia FBPA inh-2 inactive | Rabbit aldolase inactive | GAPDH counter inactive
O=C(NC1CCCCCC1)C(=S)NC1CCCCC1	Giardia FBPA inh-1 17.7µM | Giardia growth inconclusive | Mammal cell tox inactive | Giardia FBPA inh-2 inactive | Rabbit aldolase inactive | GAPDH counter inactive
O=C(NN1C(=O)/C(=C/C=C/c2ccco2)SC1=S)c1ccncc1	Giardia FBPA inh-1 7.06µM, AmpC detergent inconclusive | Giardia growth inactive | Mammal cell tox inactive | Giardia FBPA inh-2 inconclusive | Rabbit aldolase inconclusive | GAPDH counter inactive
Cc1ccc(CNc2ncnc3ccc(-c4c(C)noc4C)cc23)cc1	none (no result: AmpC no deterg, SARS PLP yeast, AmpC detergent)
CCN(CC)CCC(c1ccc(N(C)C)cc1)c1c(OC)cc(OC)c2c1OC(=O)CC2c1ccc(OC)cc1 (configuration not stated)	none (no result: AmpC no deterg, SARS PLP yeast, AmpC detergent)
CC(=O)c1ccc(C2C=CC(O)C(CO)O2)cc1 (configuration not stated)	none (no result: AmpC no deterg, SARS PLP yeast, AmpC detergent)
CSc1ccc(C(=S)N2CCN(C)CC2)cc1	none
C(=N\n1cnnc1)/c1ccccn1	none
CN1CCN(C(=S)c2ccc(N(C)C)cc2)CC1	Giardia FBPA inh-1 15.8µM, AmpC detergent inconclusive | Giardia growth inconclusive | Mammal cell tox inactive | Giardia FBPA inh-2 inactive | Rabbit aldolase inconclusive | GAPDH counter inconclusive
Cc1cc(O)c(C(C)C)cc1N=Cc1cc([N+](=O)[O-])ccc1O	Giardia FBPA inh-1 inconclusive | Giardia growth inactive | Mammal cell tox inconclusive | Giardia FBPA inh-2 9.19µM | Rabbit aldolase 13µM | GAPDH counter 16.3µM
Cc1cc(Br)ccc1OCCOCCN1CCCC1	Giardia FBPA inh-1 15.8µM | Giardia growth inactive[10.4 µM] | Mammal cell tox inactive | Giardia FBPA inh-2 inactive | Rabbit aldolase inactive | GAPDH counter inactive
C/C(=N\Nc1ccc2nncn2n1)c1ccccn1	Giardia FBPA inh-1 7.92µM | Giardia growth inconclusive | Mammal cell tox inconclusive | Giardia FBPA inh-2 inactive | Rabbit aldolase inactive | GAPDH counter inconclusive
O=C(c1ccc2c(=O)n(C3CCCC3)c(=S)[nH]c2c1)N1CCCCCC1	Giardia FBPA inh-1 17.7µM | Giardia growth inactive[10.4 µM] | Mammal cell tox inactive | Giardia FBPA inh-2 inactive | Rabbit aldolase inactive | GAPDH counter inactive
CC(=O)Nc1nc(-c2ccc(Cl)cc2)nc(C)c1C(C)=O	Giardia FBPA inh-1 7.06µM, AmpC detergent inconclusive | Giardia growth inactive[10.4 µM] | Mammal cell tox inactive | Giardia FBPA inh-2 inactive | Rabbit aldolase inactive | GAPDH counter inactive
C(=N\Nc1ccc2nncn2n1)/c1ccccn1	Giardia FBPA inh-1 14.1µM | Giardia growth inactive | Mammal cell tox inconclusive | Giardia FBPA inh-2 inactive | Rabbit aldolase inactive | GAPDH counter inactive
C1CCc2nc3c(nc2C1)CCCC3	none
CN(C)C(=O)CNc1n[nH]c(=S)[nH]c1=O	Giardia FBPA inh-1 15.8µM | Giardia growth inconclusive | Mammal cell tox inactive | Giardia FBPA inh-2 inactive | Rabbit aldolase inactive | GAPDH counter inactive
COc1cccc(N/N=C/c2cccc(Br)c2O)c1	AmpC no deterg inconclusive
Cc1nccn1CC1CCc2c(c3ccccc3n2C)C1=O (configuration not stated)	Giardia FBPA inh-1 20µM | Giardia growth inactive[10.4 µM] | Mammal cell tox inactive | Giardia FBPA inh-2 inactive | Rabbit aldolase inactive | GAPDH counter inactive
O=C1CS/C(=N/N=C\c2ccn[nH]2)N1	Giardia FBPA inh-1 17.7µM | Giardia growth inconclusive | Mammal cell tox inactive | Giardia FBPA inh-2 inactive | Rabbit aldolase inactive | GAPDH counter inactive
O=C(CNC(=O)/C(=C\c1ccc(Br)cc1)NC(=O)c1ccccc1)OCc1ccccc1	none
CCC(C)C(N)C(=O)NC(CC(N)=O)C(=O)NC(CC(C)C)C(=O)NC(CCCCN)C(=O)NC(C)C(=O)NC(CC(C)C)C(=O)NC(C)C(=O)NC(C)C(=O)NC(CC(C)C)C(=O)NC(C)C(=O)NC(CCCCN)C(=O)NC(CCCCN)C(=O)NC(C(=O)NC(CC(C)C)C(N)=O)C(C)CC (configuration not stated)	none (no result: AmpC no deterg, SARS PLP yeast, AmpC detergent)
O=C(O)Cc1c(Cl)ccc(Cl)c1Cl	none (no result: AmpC no deterg, SARS PLP yeast, AmpC detergent)
O=C(Cn1c(=O)oc2cc(S(=O)(=O)N3CCCCCC3)ccc21)NC1CCCCCCC1	AmpC detergent inconclusive
CCOc1ccc(OCC)c(NC(=O)CN2CCN(CC(=O)NC(C)C)CC2)c1	Giardia FBPA inh-1 31.6µM | Giardia growth inactive | Mammal cell tox inactive | Giardia FBPA inh-2 inactive | Rabbit aldolase inactive | GAPDH counter inactive
N#CC1=C(N)Oc2c(O)cc3ccccc3c2C1c1ccsc1 (configuration not stated)	Giardia FBPA inh-1 17.7µM | Giardia growth inactive[10.4 µM] | Mammal cell tox inactive | Giardia FBPA inh-2 inconclusive | Rabbit aldolase inconclusive | GAPDH counter inconclusive
O=S(=O)(CCC(F)=C(F)F)c1nnnn1C1CCCCC1	none (no result: AmpC no deterg, SARS PLP yeast, AmpC detergent)
CC(C)OC(=O)CNc1n[nH]c(=S)[nH]c1=O	Giardia FBPA inh-1 4.46µM | Giardia growth inactive | Mammal cell tox inactive | Giardia FBPA inh-2 inactive | Rabbit aldolase inactive | GAPDH counter inactive

Compound activity as filed in PubChem.
